This is a sample that favours compounds with a hit; in the whole collection about 6% have one here.
D3 ag: activates the human D3 dopamine receptor | P35462 | D3R DiscoveRx beta-arrestin cells, luminescence, 90 min | max activation, % | hit rate 0.58% among 410,000; in the data active = max activation above about 30%
Target sequence (P35462 whole entry, looked up): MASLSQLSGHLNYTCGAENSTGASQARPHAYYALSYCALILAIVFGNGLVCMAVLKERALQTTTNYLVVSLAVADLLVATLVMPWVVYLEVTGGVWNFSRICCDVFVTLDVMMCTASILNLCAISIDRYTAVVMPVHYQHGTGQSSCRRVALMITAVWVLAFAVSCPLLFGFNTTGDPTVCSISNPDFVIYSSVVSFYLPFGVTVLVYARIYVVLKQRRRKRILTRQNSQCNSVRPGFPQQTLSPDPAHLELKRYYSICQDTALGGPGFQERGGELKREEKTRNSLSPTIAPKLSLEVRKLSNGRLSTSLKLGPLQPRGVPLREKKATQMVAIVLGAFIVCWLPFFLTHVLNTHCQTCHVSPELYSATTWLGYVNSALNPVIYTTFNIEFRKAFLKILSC
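Cells at 1500/well, incubated overnight, then treated with pinned compounds (dopamine as control) for 90 min at 37 degrees C. DiscoveRx reagent added for 30 - 60 minutes at room temperature; luminescence read.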
BCR signal inh: inhibitors of chronic active B-cell receptor signaling. Potency, µM (series often up to 46.1 µM), hits mostly inhibitors. hit rate 0.05% among 340,000. ABC-DLBCL IkBa-CBG/CBR reporter, luminescence ratio, 4 h; active = well fitted inhibition curve with a large enough effect in the signal ratio, with a control signal flat, not every such curve was filed as active; inconclusive = small, poorly fitted or top-dose-only effect, or effect the other way, or a change in a side signal; the % refers to the signal ratio
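Concentration-response series (up to 46 uM) were applied to TMD8 dual-reporter cells for 4 h at 37C with doxycycline. Green/red ratio, after filter-overlap correction, defined %Activity; red signal alone was normalised to basal cells and zero luminescence.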
D1 ag: agonists of human D1 dopamine receptor; P21728; HEK293 T-REx D1 cells, calcium flux, agonist mode; activation, % at 2 µM; hit rate 1% among 360,000; AID 504660; in the data active = activation above about 30%
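Agonism was scored from calcium flux recorded over 180 s (1 read/s) after pintool compound addition, following a 10-cycle baseline. Cells were inducible force-coupled HEK293 TREx D1, plated overnight at 30 C and loaded with no-wash calcium dye.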
DRD3 antagonist: antagonists of human D3 dopamine receptor. D3R cells, DiscoveRx beta-arrestin luminescence, antagonist mode; hits give low values. max response, negative = inhibition, %. P35462. AID 652054. hit rate 2.5% among 360,000; in the data active = max response below about -50%; inconclusive = no clear call, values can overlap the other calls
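Cells plated overnight at 1500 cells/well, then exposed to library compounds with dopamine controls for 90 minutes at 37 degrees C. DiscoveRx reagent added for 30–60 minutes at room temperature; luminescence read, quantitative HTS format.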
D1 antagonist: blocks dopamine activation of the human D1 receptor; P21728; HEK293 TREx D1 cells, calcium flux, dopamine EC80; hits give low values; activity change, negative = inhibition, % at 10 µM; hit rate 3.2% among 360,000; AID 504652; in the data active = activity change below about -30%
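Using tetracycline-induced force-coupled D1 Hek293 cells and a calcium dye, signals were followed for 180 s after compound, then for 180 s after EC80 dopamine, to detect inhibitors.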
D1 PAM: human D1 dopamine receptor positive modulation | P21728 | HEK293 TREx D1 cells, calcium flux, dopamine EC20 potentiation | potentiation, % at 10 µM | hit rate 0.036% among 360,000 | AID 504651; in the data active = potentiation above about 30%
Numbers stand for hits; ! = not confirmed by another sample.

Cc1cccc(NC(=O)CCC(=O)N/N=C/c2cc([N+](=O)[O-])ccc2O)c1 was read as D3 ag inactive, BCR signal inh inactive, D1 ag inactive, DRD3 antagonist inconclusive, D1 antagonist inactive and D1 PAM inactive.
Screening CC(=O)Nc1nc2ccccc2n1CCN(C)C returned D3 ag inactive, BCR signal inh inactive, D1 ag inactive, DRD3 antagonist inactive, D1 antagonist inactive and D1 PAM inactive.
COc1ccc(C(=O)NC(=S)N(C)C2CCCCC2)cc1 was read as D3 ag inactive, BCR signal inh inactive, D1 ag inactive, DRD3 antagonist inactive, D1 antagonist -46 and D1 PAM inactive.
`CC(C)c1cc(Cn2c3ccccc3c(=O)n2C(C)C)on1` gave D3 ag inactive and DRD3 antagonist inactive.
For COc1ccc(C2=Nc3ccccc3N(C(=O)c3cnccn3)C2C(=O)NC2CCCC2)cc1 (stereo unspecified) the results were D3 ag inactive and DRD3 antagonist inconclusive.
CC(C)(C)OC(=O)N1CCC(c2c(C(=O)N3CCN(Cc4ccccc4)CC3)cnn2-c2cccc(Cl)c2)CC1 was read as D3 ag inactive, D1 ag inactive, D1 antagonist inactive and D1 PAM inactive.
`CCn1c(=O)c2c(nc3n2CCCN3c2cccc(C)c2)n(C)c1=O` gave D3 ag inactive, BCR signal inh inactive, D1 ag inactive, DRD3 antagonist inactive, D1 antagonist -31 and D1 PAM inactive.
For Nc1ncnc2nc(SCc3ccc(Cl)cc3Cl)[nH]c12 the results were D3 ag inactive, BCR signal inh inconclusive, D1 ag inactive, DRD3 antagonist inactive, D1 antagonist inactive and D1 PAM inactive.
Screening Cc1cc(C)cc(NC(=O)OCCN2CCN(Cc3ccccc3)CCC2=O)c1 returned D3 ag inactive, BCR signal inh inactive, D1 ag inactive, DRD3 antagonist inactive, D1 antagonist -32.3 and D1 PAM inactive.
Screening COc1cc(C(C(=O)NCC2CCCO2)N(C(=O)Cn2nnc3ccccc32)c2ccc(OC)c(OC)c2)ccc1O (stereo unspecified) returned D3 ag inactive, BCR signal inh inactive, D1 ag inactive, DRD3 antagonist inactive, D1 antagonist -80 and D1 PAM inactive.
CN1CC(=O)NC1=N was read as D3 ag inactive.
O=C(Cn1cc(COc2c(F)c(F)c(Br)c(F)c2F)nn1)c1ccc(O)cc1 was read as D3 ag inactive and DRD3 antagonist inactive.
`S=c1[nH]nc(Cc2sc(-c3ccccc3)nc2-c2ccccc2)o1` gave D3 ag inactive, BCR signal inh inconclusive, D1 ag inactive, DRD3 antagonist -67, D1 antagonist inactive and D1 PAM inactive.
Cc1ccc(CNC(=O)C2CCN(S(=O)(=O)N3CCCC3)CC2)cc1 was read as D3 ag inactive, BCR signal inh inactive, D1 ag inactive, DRD3 antagonist inactive, D1 antagonist inactive and D1 PAM inactive.
`COc1cc(NC(=O)c2ccc(Br)cc2)c(OC)cc1NC(=O)c1ccccc1` gave D3 ag inactive, BCR signal inh inactive, D1 ag inactive, DRD3 antagonist inactive, D1 antagonist inactive and D1 PAM inactive.
Screening Cc1cc(C)cc(NC(=O)CCc2nnc3n(C)c(=O)c4sccc4n23)c1 returned D3 ag inactive, D1 ag inactive, D1 antagonist -46 and D1 PAM inactive.
For FC(F)Sc1ccc(NC(=S)N2CCN(c3ccccn3)CC2)cc1 the results were D3 ag inactive, BCR signal inh inconclusive, D1 ag inactive, DRD3 antagonist inactive, D1 antagonist -34 and D1 PAM inactive.
O=C(Nc1ccc(N2CCN(c3ncccc3C(F)(F)F)CC2)nc1)c1cccs1 was read as D3 ag inactive, BCR signal inh inconclusive, D1 ag inactive, DRD3 antagonist inactive, D1 antagonist inactive and D1 PAM inactive.
Screening O=c1c2c3c(sc2nc2n1CCC2)CCC3 returned D3 ag inactive, BCR signal inh inactive, D1 ag inactive, DRD3 antagonist -52.3, D1 antagonist inactive and D1 PAM inactive.
CCN(CC)C(=O)Cn1c(SCC(=O)Nc2ccc(F)cc2)nc2ccccc21 was read as D3 ag inactive, D1 ag inactive, D1 antagonist inactive and D1 PAM inactive.
`CN1CCN(NC(=O)CN2C(=O)/C(=C/c3ccccc3Cl)SC2=S)CC1` gave D3 ag inactive, BCR signal inh inconclusive, D1 ag inactive, DRD3 antagonist -64, D1 antagonist inactive and D1 PAM inactive.
For COc1ccc(C(CNC(=O)c2cccc(S(=O)(=O)NCc3ccccc3)c2)N(C)C)cc1 (stereo unspecified) the results were D3 ag inactive, BCR signal inh inactive, D1 ag inactive, DRD3 antagonist -71.3, D1 antagonist inactive and D1 PAM inactive.
Screening OCCN1CCN(CC(O)COc2ccc(C34CC5CC(CC(C5)C3)C4)cc2)CC1 (stereo unspecified) returned D3 ag inactive, BCR signal inh inconclusive, D1 ag 63, DRD3 antagonist inactive, D1 antagonist -42 and D1 PAM inactive.
Screening O=C(c1cccc(F)c1)N1CCN(Cc2ccco2)CC1 returned D3 ag inactive, BCR signal inh inactive, D1 ag inactive, DRD3 antagonist inactive, D1 antagonist inactive and D1 PAM inactive.
Fc1ccc(CSc2nncn3c2cc2occc23)c(Cl)c1 was read as D3 ag inactive, D1 ag inactive, D1 antagonist inactive and D1 PAM inactive.
For O=C(CCNS(=O)(=O)c1ccc2c(c1)CCN2C(=O)C1CC1)N1CCN(c2cccc(Cl)c2)CC1 the results were D3 ag inactive, D1 ag inactive, D1 antagonist inactive and D1 PAM inactive.
Screening Cc1ccc(-c2nc3nc4ccccc4nc3n2Cc2ccco2)cc1 returned D3 ag inactive, BCR signal inh inconclusive, D1 ag inactive, DRD3 antagonist inactive, D1 antagonist inactive and D1 PAM inactive.
Screening COCOc1ccc(/C=C/C(=O)c2c(OCOC)cc(OCOC)c(CC=C(C)C)c2O)cc1OCOC returned D3 ag 42 and DRD3 antagonist inactive.
For CCOc1ccc(-c2nc(SCC(=O)NC3CCCC3)c(-c3ccccc3)[nH]2)cc1OC the results were D3 ag inactive, D1 ag inactive, D1 antagonist inactive and D1 PAM inactive.
For Cc1cccc2cc(CN(Cc3nnnn3C3CCCCC3)C3CCCC3)c3nnnn3c12 the results were D3 ag inactive, BCR signal inh inactive, D1 ag inactive, DRD3 antagonist -64.8, D1 antagonist inactive and D1 PAM inactive.
